High-throughput results from PubChem BioAssay.
Shown are actives, neighbours in structure and some others; about 2.2% of the full set was active somewhere.
MEKK2mut PB1 HTS – signal of MEK5 binding to mutant human MEKK2 PB1 domain. bead flow cytometry, Alexa488-MEK5 binding to MEKK2 mutant. percent response, % at 10 µM. 290,000 tested, 0.35% active. AID 1530; in the data active = percent response above about 24%, passing the limit was not always enough
VLA-4 inh – inhibition in a human VLA-4 binding assay. VLA-4 expressing cells, ligand binding flow cytometry. AID 2557. inhibition, % (about 7 µM as worked out from the volumes in the protocol). P13612. 330,000 tested, 0.2% active; in the data active = inhibition above about 50%
MEKK3 PB1 HTS – MEKK3-MEK5 PB1 interaction, increase or decrease | Q99759 | bead-based flow cytometry, Alexa488-MEK5 binding to MEKK3; actives lie on both sides; 0 = blocked by unlabeled MEK5, 100 = vehicle | binding response (% of control), % at 10 µM | 290,000 tested, 1.4% active | AID 1529;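 active = binding response more than 3 SD above or below the average of its plate-row segment, actives on both sides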;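 note: Alexa488 bead fluorescence after subtracting the streptavidin-only scavenger bead signal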
MEKK2wt PB1 HTS – raises or lowers MEK5 binding to wildtype human MEKK2 PB1 domain | Q9Y2U5 | bead flow cytometry, Alexa488-MEK5 binding to MEKK2 WT; actives lie on both sides | binding response (% of control), % at 10 µM | 290,000 tested, 1.1% active | AID 1531; in the data active = binding response below about 67% or above about 130%
MEKK2wt confirm – raises or lowers MEK5 binding to wildtype human MEKK2, retest | shares compounds with MEKK3 PB1 HTS | 5,900 tested, 2.4% active | AID 1892 | bead flow cytometry, Alexa488-MEK5 binding to MEKK2 WT; actives lie on both sides | binding response (% of control), % at 10 µM; in the data active = binding response below about 16% or above about 210%; inactive = in between
MEKK2mut-MEK5 – signal of MEK5 binding to mutant human MEKK2, retest; shares compounds with MEKK3 PB1 HTS; bead flow cytometry, Alexa488-MEK5 binding to MEKK2 mutant; percent response, % at 10 µM; 5,900 tested, 2% active; in the data active = percent response mostly above about 71%, no sharp cut-off; inactive = mostly below about 38%;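 note: higher means compound restores mutant binding toward wildtype level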
MEKK3 confirm – MEKK3-MEK5 PB1 inhibition, single concentration confirmation; 5,900 tested, 1.8% active; binding response (% of control), % at 10 µM; bead flow cytometry, Alexa488-MEK5 binding to MEKK3; stronger effect = lower value; shares compounds with MEKK3 PB1 HTS;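 active = binding response below 72% of control, or above a set upper limit, though filed actives all read lower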;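 note: 100% = DMSO only wells and 0% = binding blocked by excess unlabeled MEK5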
VLA-4 allo CP – human VLA-4 allosteric modulation in cherry picked compounds | shares compounds with VLA-4 inh | U937 cells, HUTS-21 LIBS mAb binding, flow cytometry; LDV ligand present at threefold Kd | inhibition, % at 6.7 µM | 1,300 tested, 2% active | AID 2813; in the data active = inhibition above about 40%;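 note: 0% = ligand without compound and 100% = no ligand background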
The depositor's hits bear a star; i = inactive; nt = not tested or not shown; ! = not confirmed by another sample; [ ] = remark or other dose.

SMILES | MEKK2mut PB1 HTS | VLA-4 inh | MEKK3 PB1 HTS | MEKK2wt PB1 HTS | MEKK2wt confirm | MEKK2mut-MEK5 | MEKK3 confirm | others
CN(C)CCN=Cc1c(O)n(-c2cccc(C(F)(F)F)c2)c(=O)[nH]c1=O | -20 | 1 | 2.0*[inhibitor] | -2.0*[inhibitor] | 98 | 4 | 101
NCCc1ccc(OCc2ccccc2)c(OCc2ccccc2)c1 | nt | 74* | nt | nt | nt | nt | nt | VLA-4 allo CP=29
COC(=O)C1C(OC(=O)c2ccccc2)CC2CCC1N2C (stereo not drawn) | 3 | 3 | 107 | 106 | nt | nt | nt | VLA-4 allo CP=-5
COCCNC(=O)Cn1cc(C(=O)c2ccccc2F)c2ccccc21 | 0 | 6 | 100 | 98 | nt | nt | nt | VLA-4 allo CP=1
CC1(C)C2SCC(=O)N2CCN1CC(=O)NN (stereo not drawn) | 25 | -25 | 128* | 122 | 96 | -1 | 97
C[C@]12CCC3C(CC[C@H]4C[C@@H](O)CC[C@]34C)C1C[C@H](Br)[C@@H]2O (stereo partly drawn) | nt | -10 | nt | nt | nt | nt | nt
CNC(=S)NC1CC2CCCC(C1)N2CC(C)C (stereo not drawn) | -7 | 4 | 88 | 89 | nt | nt | nt
COC(=O)C1=C(c2ccc(-c3ccccc3)c(F)c2)C[C@@H]2CC[C@H]1N2C(=O)NCCOc1ccccc1Cl | nt | 0 | nt | nt | nt | nt | nt
O=C(Nc1cccc(Cl)c1)OC1CN2CCC1CC2 (stereo not drawn) | 27 | -8 | 110 | 147* | 125 | 8 | 98
Cc1cc(OCC(=O)NCc2ccncc2)c2c3c(c(=O)oc2c1)CCC3 | -3 | 12 | 96 | 98 | nt | nt | nt
Cc1ccc(-c2cc(-c3ccccc3)cc(-c3ccccc3)[n+]2-c2ccccc2)cc1 | nt | -1 | nt | nt | nt | nt | nt
C=CCn1c(O)c(C=NCCN(C)C)c(=O)[nH]c1=O | nt | -5 | nt | nt | nt | nt | nt
C1=C(c2c[nH]c3ccccc23)CCNC1 | 99* | -83 | 107 | 173* | 122 | 8 | 105
COC(=O)[C@@H]1[C@@H](C(=O)OC)C2(c3ccccc3-c3ccccc32)N(c2ccc(Cl)cc2)N1C#N | 1 | 58* | 85 | 88 | nt | nt | nt | VLA-4 allo CP=38
COC(=O)C1=C(c2ccc(C(C)=O)cc2)C[C@@H]2CC[C@H]1N2C(=O)N1CCC(O)CC1 | nt | -8 | nt | nt | nt | nt | nt
Cc1c2ccncc2c(C)c2c1[nH]c1ccccc12 | 28* | i | 72*[inhibitor] | 201* | 195 | 58 | 105
COc1cc(N2CCOCC2)ccc1/C=C1\C(=O)NC(=O)N(C2CCCCC2)C1=O | -1 | -15 | 130* | 105 | 96 | -1 | 98
COc1ccc(C2=NCC(=O)N(CC(=O)NCc3ccco3)c3sc4c(c32)CCCC4)cc1 | 3 | -20 | 102 | 100 | nt | nt | nt
COc1cccc(NP(=O)(Oc2ccccc2Cl)Oc2ccccc2Cl)c1 | 1 | 1 | 137* | 109 | 101 | -7 | 104
COc1ccc(C(=O)OC2C[C@H]3CC[C@H](C2)N3C)cc1OC (stereo partly drawn) | nt | 11 | nt | nt | nt | nt | nt | VLA-4 allo CP=-6
Cc1ccc(CN2C3CCCC2CC(NC(=S)NCc2ccccc2)C3)cc1 (stereo not drawn) | 62* | 0 | 110 | 195* | 140 | 17 | 103
ClCCN1CCN(c2ccnc3cc(Cl)ccc23)CC1 | 20 | 11 | 107 | 154* | 112 | 9 | 104
CN1C2CCC1CC(OC(=O)c1ccc(Cl)cc1)(C(=O)O)C2 (stereo not drawn) | 1 | 0 | 97 | 99 | nt | nt | nt | VLA-4 allo CP=-12
Nc1ncc([N+](=O)[O-])s1 | nt | 5 | nt | nt | nt | nt | nt
N#C/C=C/C#N | nt | 4 | nt | nt | nt | nt | nt
CS(=O)(=O)Nc1ccc(Cc2noc(-c3ccc4[nH]cc(CCN)c4c3)n2)cc1 | 11 | -4 | 107 | 156*! | 131 | 11 | 99
